In general, AC50 refers to the midpoint of the concentration-response curve, whichever way the signal moves.

The structures appear in SMILES notation. The source made the active and inactive calls. How the source made its calls: active means hit-call score of the fitted dose curve at least 0.9, where 1 is the maximum; inactive means score below 0.9.

Read-out in assay [1]: growth arrest and DNA damage 45 (GADD45A), GADD45A (gene 1647)
As to the kind of experiment: LTEA_HepaRG_GADD45A: Life Technologies and Expression Analysis (LTEA) Assay for growth arrest and DNA damage 45 (GADD45A) using HepaRG (AID 2283458). Particulars: mRNA level, 48 h; actives raise or lower the signal. The essentials:
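Cells plated and cultured 48 h, switched to serum-free induction medium, then dosed for 48 h (100 uM top, half-log dilutions, 0.5% DMSO). RNA was isolated and transcript measured by Fluidigm qRT-PCR.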

Read-out in assay [2]: Forkhead box O3 (FOXO3), FOXO3 (gene 2309)
In words: LTEA_HepaRG_FOXO3: Life Technologies and Expression Analysis (LTEA) Assay for Forkhead box O3 (FOXO3) using HepaRG (AID 2283459). Particulars: mRNA level, 48 h; actives raise or lower the signal. The essentials: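 HepaRG, 48 h post-dose; 8 conc., half-log from 100 uM, 0.5% DMSO, duplicates; serum-free induction medium. Readout: FOXO3 mRNA, TaqMan qRT-PCR, housekeeping-normalized. Bidirectional curve fit vs DMSO baseline.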

Read-out in assay [3]: ABC Transporter (ABCB1), ABCB1 (gene 5243)
As to the kind of experiment: LTEA_HepaRG_ABCB1: Life Technologies and Expression Analysis (LTEA) Assay for ABC Transporter (ABCB1) using HepaRG (AID 2283460). Particulars: mRNA level, 48 h; actives raise or lower the signal. The essentials: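 Expression of ABCB1 was quantified by qRT-PCR against three housekeeping genes after human HepaRG cultures received test chemicals for 48 hours. Concentrations spanned eight half-log steps topping at 100 uM in 0.5% DMSO; gain or loss of signal was fitted relative to vehicle.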

Read-out in assay [4]: growth arrest and DNA damage 45 (GADD45B), GADD45B (gene 4616)
In words: LTEA_HepaRG_GADD45B: Life Technologies and Expression Analysis (LTEA) Assay for growth arrest and DNA damage 45 (GADD45B) using HepaRG (AID 2283461). Particulars: mRNA level, 48 h; actives raise or lower the signal. The essentials:
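Differentiated human HepaRG cells in serum-free induction medium exposed 48 h in duplicate to eight concentrations, top 100 uM, half-log steps, 0.5% DMSO. GADD45B mRNA by TaqMan qRT-PCR, normalized to ACTB, GAPDH, POLR2A; bidirectional fit versus DMSO.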

Read-out in assay [5]: ABC Transporter (ABCC3), ABCC3 (gene 8714)
In words: LTEA_HepaRG_ABCC3: Life Technologies and Expression Analysis (LTEA) Assay for ABC Transporter (ABCC3) using HepaRG (AID 2283462). Particulars: mRNA level, 48 h; actives raise or lower the signal. A digest of the protocol: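 Differentiated human HepaRG cells exposed 48 h in serum-free induction medium, 0.5% DMSO vehicle, 8-point half-log series to 100 uM in duplicate. ABCC3 mRNA by qRT-PCR, normalised to ACTB, GAPDH, POLR2A; bidirectional fit vs DMSO.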

Read-out in assay [6]: ABC Transporter (ABCB11), ABCB11 (gene 8647)
In words: LTEA_HepaRG_ABCB11: Life Technologies and Expression Analysis (LTEA) Assay for ABC Transporter (ABCB11) using HepaRG (AID 2283463). Particulars: mRNA level, 48 h; actives raise or lower the signal. The essentials: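 ABCB11 transcript levels are read by Fluidigm TaqMan qRT-PCR after 48 h chemical treatment of human HepaRG cells. Concentrations span 100 uM downward in half-log steps with 0.5% DMSO; gain or loss is fitted against DMSO controls.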

Read-out in assay [7]: ABC Transporter (ABCC2), ABCC2 (gene 1244)
In words: LTEA_HepaRG_ABCC2: Life Technologies and Expression Analysis (LTEA) Assay for ABC Transporter (ABCC2) using HepaRG (AID 2283464). Particulars: mRNA level, 48 h; actives raise or lower the signal. The essentials:
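Differentiated HepaRG cells in serum-free induction medium exposed 48 h to eight half-log concentrations up to 100 uM, 0.5% DMSO, in duplicate. ABCC2 mRNA measured by qRT-PCR (TaqMan, Fluidigm), normalized to ACTB, GAPDH and POLR2A. Fitted in both directions against DMSO.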

Read-out in assay [8]: Broad substrate specificity ATP-binding cassette transporter ABCG2 (Homo sapiens) (UniProt Q9UNQ0)
In words: LTEA_HepaRG_ABCG2: Life Technologies and Expression Analysis (LTEA) Assay for ABC Transporter (ABCG2) using HepaRG (AID 2283465). Particulars: mRNA level, 48 h; actives raise or lower the signal. A digest of the protocol: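 Read-out is ABCG2 mRNA induction or loss quantified by qRT-PCR after 48 h chemical treatment of human HepaRG cells, normalized to three housekeeping genes. Concentrations reached 100 uM top in half-log steps; fitting was bidirectional against 0.5% DMSO.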

Assay [9] is described as follows: CEETOX_H295R_TESTO: CeeTox H295R High-throughput Steroidogenesis Assay for Testosterone (TESTO) (AID 2283457). Particulars: actives raise or lower the signal. The essentials: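 H295R adrenal cells, passage ≤10, exposed to chemicals for 48 h. Testosterone in medium measured by MTBE extraction and HPLC-MS/MS against a 7-point standard curve. Bidirectional fit versus DMSO; MTT viability checked in the same wells.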

Read-out in assay [10]: ATP-citrate lyase (ACLY), ACLY (gene 47)
As to the kind of experiment: LTEA_HepaRG_ACLY: Life Technologies and Expression Analysis (LTEA) Assay for ATP-citrate lyase (ACLY) using HepaRG (AID 2283466). Particulars: mRNA level, 48 h; actives raise or lower the signal. A digest of the protocol: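 HepaRG, 48 h exposure, 8-pt half-log dilutions (top 100 uM), 0.5% DMSO. Readout: ACLY mRNA, TaqMan qRT-PCR, housekeeping-normalized (ACTB/GAPDH/POLR2A). Bidirectional curve fit vs DMSO.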

Chain of Broad substrate specificity ATP-binding cassette transporter ABCG2 (Homo sapiens) (Q9UNQ0 whole entry, looked up): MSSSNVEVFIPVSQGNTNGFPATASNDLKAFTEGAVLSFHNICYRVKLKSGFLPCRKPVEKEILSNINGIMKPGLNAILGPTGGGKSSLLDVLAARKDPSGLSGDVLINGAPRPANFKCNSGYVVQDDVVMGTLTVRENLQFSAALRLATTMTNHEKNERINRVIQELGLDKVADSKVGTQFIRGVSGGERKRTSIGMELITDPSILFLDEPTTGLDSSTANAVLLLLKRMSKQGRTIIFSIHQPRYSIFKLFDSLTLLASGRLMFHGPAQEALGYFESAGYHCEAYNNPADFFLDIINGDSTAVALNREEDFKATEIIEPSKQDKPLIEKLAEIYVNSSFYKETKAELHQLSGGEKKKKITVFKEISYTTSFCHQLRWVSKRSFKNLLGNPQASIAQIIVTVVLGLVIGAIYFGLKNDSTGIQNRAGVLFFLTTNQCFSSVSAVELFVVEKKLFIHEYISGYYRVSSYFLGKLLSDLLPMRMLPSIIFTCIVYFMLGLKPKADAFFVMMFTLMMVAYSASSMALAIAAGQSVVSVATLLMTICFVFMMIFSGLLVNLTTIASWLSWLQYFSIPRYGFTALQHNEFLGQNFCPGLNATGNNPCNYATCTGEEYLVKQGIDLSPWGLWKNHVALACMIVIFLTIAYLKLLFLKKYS

Take `C/C=C/C=C/C(=O)O`: the AC50 in assay [1] was 0.246 µM (active). Besides, the compound was classed as inactive in assay [2], in [3], in assay [4], in [5], in [6] and in [7]. In addition, the call in [8] was inactive.
As to `COC(=O)[C@H]1[C@H]2C[C@@H]3c4[nH]c5cc(OC)ccc5c4CCN3C[C@H]2C[C@@H](OC(=O)c2cc(OC)c(OC)c(OC)c2)[C@@H]1OC`, the compound was classed as inactive in assay [1], in assay [2] and in assay [4]. Further, the half-maximal activity concentration (AC50) in assay [3] was 9.75 µM (active); in assay [5], 49.8 µM (active); in [6], 31.4 µM (active); in [7], 67.4 µM (active).
Take `NC(=Nc1ccccc1)Nc1ccccc1`: the compound was called inactive in assay [1], in [2], in assay [3], in [4], in assay [5] and in [6]. The call in assay [7] and in assay [8] was inactive.
On to `NC=O`, for which the call in assay [1], in assay [2], in assay [3], in assay [4], in [5] and in assay [6] was inactive. Further, the compound was classed as inactive in assay [7] and in [8].
As to `Cc1cc(SC2=C(O)C[C@@](CCc3ccc(N)cc3)(C(C)C)OC2=O)c(C(C)(C)C)cc1CO`, the call in assay [1], in [2], in assay [4] and in assay [5] was inactive. Moreover, the AC50 in assay [3] is 2.44 µM (active); in [6] it was 50 µM (active); in assay [7] it was 2.16 µM (active).
Consider `CCC(C)N(C)C(=O)c1cc2ccccc2c(-c2ccccc2Cl)n1` (centres undefined), for which the compound was classed as inactive in assay [9], in assay [2], in assay [4], in assay [5], in [6] and in [10]. Also, the AC50 in [3] is 5.38 µM (active); in assay [7], 7.48 µM (active); in [8], 4.44 µM (active).
`CCN(CC)CCOc1ccc(C(=C(Cl)c2ccccc2)c2ccccc2)cc1`: the outcome in assay [9], in [1], in assay [2], in [4], in [5] and in assay [10] was inactive. The concentration at half-maximal activity (AC50) in [3] is 79.9 µM (active); in assay [6], 24.9 µM (active); in assay [7] it was 67.3 µM (active).
Turning to `O=C1OC(c2ccc(O)cc2)(c2ccc(O)cc2)c2ccccc21`, the compound was called inactive in [9], in [3], in [4], in assay [5], in assay [7] and in assay [10]. In addition, the AC50 is 50 µM (active) in [2], 69.8 µM (active) in [6] and 79.2 µM (active) in assay [8].
With `CC(C)COC(=O)CCCCC(=O)OCC(C)C`, the outcome in assay [1], in assay [2], in assay [3], in assay [4], in [5] and in assay [6] was inactive. The compound was classed as inactive in [7], in [8] and in [10].
`CC(=O)O[C@]1(C(C)=O)CC[C@H]2[C@@H]3C=C(Cl)C4=CC(=O)[C@@H]5C[C@@H]5[C@]4(C)[C@H]3CC[C@@]21C`: the half-maximal activity concentration (AC50) in [1] and in assay [7] was 50 µM (active) throughout. In addition, the compound was classed as inactive in assay [2], in assay [3], in assay [4], in assay [5], in [6] and in [8]. Also, the call in [10] was inactive.
For `O=NO`, the outcome in assay [2], in assay [3], in assay [4], in assay [5], in assay [6] and in assay [7] was inactive.
With `CC(C)(C)c1ccccc1`, the result in assay [1], in assay [2], in [3], in assay [4], in [5] and in assay [6] was inactive. In addition, the outcome in assay [7], in assay [8] and in [10] was inactive.
As for `CC(=O)S[C@H](C(=O)N[C@H]1Cc2ccccc2[C@H]2CCC[C@@H](C(=O)O)N2C1=O)C(C)C`, the result in [1], in assay [2], in assay [3], in assay [4], in [5] and in assay [6] was inactive. The compound was called inactive in assay [7], in assay [8] and in [10].
In the case of `CN(C)CCCN1c2ccccc2Sc2ccc(Cl)cc21`, the outcome in assay [1], in assay [2], in [3], in [5], in assay [8] and in assay [10] was inactive. For the same compound, the concentration at half-maximal activity (AC50) was 89.7 µM (active) in [4], 24.7 µM (active) in assay [6] and 89.6 µM (active) in assay [7].
On to `CN(C)CCCN(C)CCCN(C)C`, for which the call in [2], in assay [3], in assay [4], in [5], in [6] and in assay [7] was inactive.
For the compound `S=c1[nH]c2ccccc2s1`, the compound was classed as inactive in [2], in assay [3], in [4], in [5], in [6] and in assay [7].
Take `CC(=O)CC(c1ccccc1)c1c(O)c2ccccc2oc1=O` (centres undefined): the compound was classed as inactive in [1], in assay [2], in assay [3], in [4], in assay [5] and in assay [6]. In addition, the result in assay [7] and in [8] was inactive. In addition, the AC50 in assay [10] is 50 µM (active).
As for `O=C(O)CC(O)(CC(=O)O)C(=O)O`, the outcome in [1], in assay [2], in assay [3], in [4], in assay [5] and in assay [6] was inactive. In [8], the compound was called inactive.
In the case of `CC(C)NCC(O)c1ccc(O)c(O)c1` (centres undefined), the result in [1], in assay [3], in assay [4] and in [5] was inactive. Further, the values for the half-maximal activity concentration (AC50) in [6], in assay [7] and in assay [8] were 0.147 µM (active), 0.128 µM (active) and 0.156 µM (active), respectively.
Take `CCCCCCC(C=O)=Cc1ccccc1`: the outcome in [1], in assay [2], in assay [3], in assay [4], in assay [5] and in [6] was inactive. The call in assay [7] and in assay [10] was inactive.
As to `COC(=O)CCC(=O)OC`, the outcome in assay [1], in assay [2], in assay [3], in [4], in [5] and in assay [6] was inactive. Also, the compound was classed as inactive in assay [7], in [8] and in assay [10].
As for `O=C1CCCCC1`, the compound was called inactive in [2], in assay [3], in [4], in [5], in assay [6] and in assay [7].

(Values after PubChem BioAssay (EPA / NIEHS).)
